Values joined by “and” are separate entries in the source; they are usually repeats but may differ in a detail not shown here. Equal values may be shown once. Screen size: about 5,500 compounds; about 2,000 (36%) were called active. Inconclusive results (about 18%) are left out. Cut-off read from the data, not from the text of the source: active = normalized growth mostly below about 0.91 (no sharp cut-off); inconclusive = no clear call, values can overlap the other calls; inactive = mostly above about 0.92. This is one part of the list.
Experiment: chemical genetic growth profiling, strain panel (AID 1159580);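 note: tested at 20 µM; growth read once vehicle control cultures reached saturation at 30 °C; 1 = growth at the plate median or of vehicle wells; lower values mean less growth of the strain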
Conditions: S. cerevisiae deletion strains, growth OD

Measured: normalized growth

CN(C)CCOC(=O)C(c1ccccc1)C1(O)CCCC1 (stereo not drawn)
inactive: locus YAL013W, strain DEP1, active compounds read low 1.01 | locus YAL021C, strain ccr4, active compounds read low 0.987 | locus YAL026C, strain drs2, active compounds read low 1.03 | locus YAL030W, strain snc1, active compounds read low 0.99 | locus YBL061C, strain skt5, active compounds read low 0.995 | locus YBR009C, strain hhf1, active compounds read low 1 | locus YBR021W, strain FUR4, active compounds read low 0.991 | locus YBR023C, strain chs3, active compounds read low 1 | locus YBR171W, strain sec66, active compounds read low 0.97 | locus YBR229C, strain ROT2, active compounds read low 0.998 | locus YBR231C, strain swc5, active compounds read low 0.972 | locus YBR279W, strain paf1, active compounds read low 0.992 | locus YCL011C, strain gbp2, active compounds read low 1.01 | locus YCL016C, strain dcc1, active compounds read low 1.03 | locus YCL029C, strain bik1, active compounds read low 1.02 | locus YCL061C, strain MRC1, active compounds read low 0.993 | locus YCL069W, strain vba3, active compounds read low 0.991 | locus YCR088W, strain abp1, active compounds read low 0.981 | locus YDL005C, strain med2, active compounds read low 0.991 | locus YDL035C, strain GPR1, active compounds read low 1.01 | locus YDL040C, strain nat1, active compounds read low 0.974 | locus YDL074C, strain BRE1, active compounds read low 1.02 | locus YDL101C, strain DUN1, active compounds read low 0.998 | locus YDL185W, strain tfp1, active compounds read low 1.01 | locus YDL192W, strain arf1, active compounds read low 1.02 | locus YDR001C, strain nth1, active compounds read low 0.963 | locus YDR069C, strain doa4, active compounds read low 0.99 | locus YDR101C, strain arx1, active compounds read low 1 | locus YDR137W, strain rgp1, active compounds read low 1.04 | locus YDR150W, strain NUM1, active compounds read low 0.998 | locus YDR159W, strain sac3, active compounds read low 1.01 | locus YDR162C, strain NBP2, active compounds read low 1.01 | locus YDR195W, strain ref2 0.925 | locus YDR297W, strain sur2, active compounds read low 0.981 | locus YDR318W, strain mcm21, active compounds read low 1.01 | locus YDR334W, strain swr1, active compounds read low 0.984 | locus YDR335W, strain msn5, active compounds read low 0.985 | locus YDR388W, active compounds read low 1.01 | locus YDR392W, strain spt3, active compounds read low 1.08 | locus YDR502C, strain sam2, active compounds read low 1.02 | locus YEL003W, strain gim4, active compounds read low 0.978 | locus YEL037C, strain rad23, active compounds read low 0.984 | locus YEL061C, strain CIN8 (second series), active compounds read low 0.984 | locus YEL061C, strain CIN8, active compounds read low 1 | locus YER015W, strain faa2, active compounds read low 0.999 | locus YER016W, strain bim1, active compounds read low 1.01 | locus YER110C, active compounds read low 1.02 | locus YER111C, strain swi4, active compounds read low 0.971 | locus YER155C, strain BEM2 (second series), active compounds read low 1 | locus YER155C, strain BEM2, active compounds read low 0.996 | locus YER167W, strain BCK2, active compounds read low 1 | locus YFR010W, strain ubp6, active compounds read low 0.962 | locus YGL078C, strain dbp3, active compounds read low 1.01 | locus YGL086W, strain mad1, active compounds read low 1.02 | locus YGL167C, strain pmr1, active compounds read low 0.974 | locus YGL173C, strain kem1, active compounds read low 0.989 | locus YGL227W, strain vid30, active compounds read low 0.988 | locus YGL240W, strain doc1, active compounds read low 0.963 | locus YGL248W, strain PDE1, active compounds read low 1.01 | locus YGL253W, strain hxk2, active compounds read low 1 | locus YGR135W, strain pre9, active compounds read low 1.03 | locus YGR252W, strain gcn5, active compounds read low 0.964 | locus YHR013C, strain ard1, active compounds read low 1.02 | locus YHR027C, strain rpn1, active compounds read low 1.01 | locus YHR030C, strain SLT2, active compounds read low 1 and 0.988 | locus YHR079C, strain IRE1 (second series), active compounds read low 1.01 | locus YHR079C, strain IRE1, active compounds read low 1 | locus YHR094C, strain hxt1, active compounds read low 1.02 | locus YHR129C, strain ARP1, active compounds read low 1 | locus YHR142W, strain chs7, active compounds read low 0.985 | locus YHR200W, strain rpn10, active compounds read low 1.02 | locus YIL066C, strain RNR3, active compounds read low 1.01 | locus YIL073C, strain SPO22, active compounds read low 1.02 | locus YIL125W, strain kgd1, active compounds read low 1.01 | locus YIR030C, strain dcg1, active compounds read low 1.03 | locus YJL092W, strain hpr5, active compounds read low 0.981 | locus YJL095W, strain BCK1 (second series), active compounds read low 0.996 | locus YJL095W, strain BCK1, active compounds read low 1.02 and 0.991 | locus YJL115W, strain asf1, active compounds read low 0.97 | locus YJL129C, strain trk1, active compounds read low 0.96 | locus YJL134W, strain LCB3, active compounds read low 1 | locus YJL154C, strain vps35, active compounds read low 0.972 | locus YJL164C, strain tpk1, active compounds read low 1.01 | locus YJL166W, strain qcr8, active compounds read low 0.978 | locus YJL168C, strain set2, active compounds read low 1.01 | locus YJL187C, strain SWE1 (second series), active compounds read low 1.02 | locus YJR043C, strain POL32, active compounds read low 1.01 | locus YJR066W, strain TOR1, active compounds read low 0.995

From PubChem BioAssay AID1159580 (chemical genetic matrix, 2015)
